This note sets out measurements from PubChem BioAssay AID1345085 (National Center for Advancing Translational Sciences (NCATS), 2018).

Results filed as inconclusive are left out. A call without a number means that no potency is given here. The source made the active and inactive calls. Calls follow the shape of the dose curve; as a rule, active = well fitted cell-killing curve with a large enough effect; inconclusive = small, poorly fitted or top-dose-only effect, or effect the other way; inactive = no such curve, though single readings can be large or run the other way.
Potency is read from the fitted curve at half-maximal effect.

In this assay the test system is C33A. Kind of assay: Confirmatory qHTS for gynecologic anti-cancer compounds from libraries of approved drugs and bioactive compounds. Also: nearly all actives have a fitted effect of over 55% in size. The conditions noted are these: gynecologic cancer cell panel viability, ATPlite luminescence, 48 h; series mostly up to 57.6 µM. In short, it runs like this: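 ATP-based luminescent viability (ATPlite) after 48 h drug treatment at 37 °C, 5% CO2, across 57.5 uM–0.977 nM in 1:3 steps. Cells seeded at 1,000 per well 16 h beforehand; IC50 values computed, HEK 293T as selectivity control.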
(qHTS replaces the single test concentration by a dilution series.)
As for `CCN(CC)CCNC(=O)c1c(C)[nH]c(/C=C2\C(=O)Nc3ccc(F)cc32)c1C`, the Potency is 22400 nM (active).
The same measure for `Cc1cc(Nc2nc(N[C@@H](C)c3ncc(F)cn3)ncc2Cl)n[nH]1`: “inactive”; for `Cc1ccc(C(=O)N(CCCN)C(c2oc3cc(Cl)ccc3c(=O)c2Cc2ccccc2)C(C)C)cc1` (stereo not drawn): 769 nM (active); for `Cc1cc(Nc2nc(N[C@@H](C)c3ccc(F)cc3)c(C#N)cc2F)n[nH]1`: “inactive”.
For the compound `COc1ccc2cc3[n+](cc2c1OC)CCc1cc2c(cc1-3)OCO2`, the Potency result was “inactive”.
The same measure for `Cc1ccc(C(=O)Nc2ccc(CN3CCN(C)CC3)c(C(F)(F)F)c2)cc1C#Cc1cnc2cccnn12`: 19300 nM (active); for `O=C1N(c2ccccc2)c2ccccc2C1(Cc1ccncc1)Cc1ccncc1`: “inactive”; for `CC[C@@]1(O)C(=O)OCc2c1cc1n(c2=O)Cc2cc3cc(O)ccc3nc2-1`: 306 nM (active).
Take `Nc1ccc(-c2ccc3ncc4ccc(=O)n(-c5cccc(C(F)(F)F)c5)c4c3c2)cn1`: the Potency was 172 nM (active).
With `Cc1ccc(C(=O)Nc2ccc(CN3CCN(C)CC3)c(C(F)(F)F)c2)cc1C#Cc1cnc2[nH]ncc2c1` the figure was 17200 nM (active); with `C[C@]12CCC(=O)C=C1[C@@H]1C[C@@H]1[C@H]1[C@@H]3[C@@H]4C[C@@H]4[C@@]4(CCC(=O)O4)[C@@]3(C)CC[C@@H]12`, “inactive”.
`CN(NC(=O)CC(=O)NN(C)C(=S)c1ccccc1)C(=S)c1ccccc1`: the Potency was 27.3 nM (active).
The same measure for `COc1cccc2c1C(=O)c1c(O)c3c(c(O)c1C2=O)C[C@@](O)(C(=O)CO)C[C@@H]3O[C@H]1C[C@H](N)[C@H](O[C@@H]2CCCCO2)[C@H](C)O1`: 2430 nM (active).
As for `O=C(NOCC1CC1)c1ccc(F)c(F)c1Nc1ccc(I)cc1Cl`, the Potency result was “inactive”.
In the case of `Cn1c(=O)c(F)c(Nc2ccc(I)cc2F)c2c(=O)n(CC(O)CO)cnc21` (stereo not drawn), the Potency result is “inactive”.
With `CCCC(Nc1nc(-c2ccc(NC(=O)NCC)c(OC)c2)ncc1C)c1cccnc1` (stereo not drawn) the figure was 153 nM (active); with `CN[C@@H](C)C(=O)N[C@H]1CN(C(=O)CC(C)C)CC[C@H]2CC[C@@H](C(=O)NC(c3ccccc3)c3ccccc3)N2C1=O`, “inactive”; with `CN1CCN(c2cccc(Nc3nc4c(-c5ccc(S(C)(=O)=O)cc5)cccn4n3)c2)CC1`, “inactive”.
As for `Cc1c(NC(=O)OCC2COCCN2)cn2ncnc(Nc3ccc4c(cnn4Cc4cccc(F)c4)c3)c12` (stereo not drawn), the Potency is 24300 nM (active).
The same measure for `CNCc1ccc(-c2[nH]c3cc(F)cc4c3c2CCNC4=O)cc1`: “inactive”; for `CCN[C@H]1C[C@H](C)S(=O)(=O)c2sc(S(N)(=O)=O)cc21`: “inactive”; for `CC(C)c1nn(-c2c(Cl)cccc2Cl)c2nc(Cc3ccc(OCCO)cc3)[nH]c(=O)c12`: 96.8 nM (active).
With `CCC1C(=O)N(C)c2cnc(Nc3ccc(C(=O)NC4CCC(N5CCN(CC6CC6)CC5)CC4)cc3OC)nc2N1C(C)C` (stereo not drawn) the figure was 172 nM (active).
The same measure for `CC(C)C[C@H](NC(=O)[C@H](Cc1ccccc1)NC(=O)c1cnccn1)B(O)O`: 153 nM (active); for `Cc1cc(Nc2cc(N3CCN(C)CC3)nc(Sc3ccc(NC(=O)C4CC4)cc3)n2)n[nH]1`: “inactive”.
As for `O=C(NOC[C@H](O)CO)c1ccc(F)c(F)c1Nc1ccc(I)cc1F`, the Potency entry was “inactive”.
The same measure for `Cn1cc(-c2ccc3ncc(Cc4ccc5ncccc5c4)n3n2)cn1`: “inactive”.
The same measure for `Nc1ccccc1NC(=O)c1ccc(CNc2nccc(-c3cccnc3)n2)cc1`: 3060 nM (active); for `Cn1cnc2c(F)c(Nc3ccc(Br)cc3F)c(C(=O)NOCCO)cc21`: “inactive”.
As to `Cc1cc(Nc2cc(N3CCN(C)CC3)nc(/C=C/c3ccccc3)n2)n[nH]1`, the Potency was 21700 nM (active).
The same measure for `C[C@@]1(C(=O)Nc2ccc(F)nc2)CCCN1c1nc(Nc2cc(C3CC3)[nH]n2)c2cccn2n1`: “inactive”.
With `COc1ccc(CCC(=O)c2c(O)cc(O[C@@H]3O[C@H](CO)[C@@H](O)[C@H](O)[C@H]3O[C@@H]3O[C@@H](C)[C@H](O)[C@@H](O)[C@H]3O)cc2O)cc1O` the entry was “inactive”.
With `CCN(CC)CCOc1ccc(/C(=C(\Cl)c2ccccc2)c2ccccc2)cc1` the figure was 79400 nM (active).
